Source: PubChem BioAssay AID1159580 (chemical genetic matrix, 2015)
Among all 5,500 compounds or so, about 2,000 (36%) were called active. Inconclusive results (about 18%) are left out. No stated cut-off is given here; in the data, active means normalized growth mostly below about 0.91 (no sharp cut-off); inconclusive means no clear call, values can overlap the other calls; inactive means mostly above about 0.92. The list shows a part of the results.

Test: chemical genetic growth profiling, strain panel (AID 1159580);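 further: tested at 20 µM; growth read once vehicle control cultures reached saturation at 30 °C; 1 = growth at the plate median or of vehicle wells; lower values mean less growth of the strain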
Conditions: S. cerevisiae deletion strains, growth OD

Measured: normalized growth

CCCOc1ccccc1-c1nc2n[nH]nc2c(=O)[nH]1
inactive: locus YAL013W, strain DEP1, hits give low values 0.99 | locus YAL021C, strain ccr4, hits give low values 0.965 | locus YAL026C, strain drs2, hits give low values 1.02 | locus YAL030W, strain snc1, hits give low values 0.995 | locus YAL040C, strain CLN3, hits give low values 1.05 | locus YBL061C, strain skt5, hits give low values 1 | locus YBR009C, strain hhf1, hits give low values 1.03 | locus YBR021W, strain FUR4, hits give low values 0.996 | locus YBR023C, strain chs3, hits give low values 1 | locus YBR171W, strain sec66, hits give low values 1.01 | locus YBR229C, strain ROT2, hits give low values 1 | locus YBR231C, strain swc5, hits give low values 1.02 | locus YBR279W, strain paf1, hits give low values 1.01 | locus YCL011C, strain gbp2, hits give low values 1.01 | locus YCL016C, strain dcc1, hits give low values 1.01 | locus YCL029C, strain bik1, hits give low values 1.01 | locus YCL061C, strain MRC1 (second series), hits give low values 0.993 | locus YCL061C, strain MRC1, hits give low values 1 | locus YCL069W, strain vba3, hits give low values 0.992 | locus YCR088W, strain abp1, hits give low values 1 | locus YDL005C, strain med2, hits give low values 1 | locus YDL035C, strain GPR1, hits give low values 1.02 | locus YDL040C, strain nat1, hits give low values 0.991 | locus YDL074C, strain BRE1, hits give low values 1.01 | locus YDL101C, strain DUN1, hits give low values 1.01 | locus YDL134C, strain PPH21, hits give low values 1.01 | locus YDL185W, strain tfp1, hits give low values 1.01 | locus YDL192W, strain arf1, hits give low values 1.01 | locus YDR001C, strain nth1, hits give low values 0.998 | locus YDR069C, strain doa4, hits give low values 1.02 | locus YDR101C, strain arx1, hits give low values 1 | locus YDR137W, strain rgp1, hits give low values 1 | locus YDR159W, strain sac3, hits give low values 1.03 | locus YDR162C, strain NBP2, hits give low values 1.01 | locus YDR195W, strain ref2 1.04 | locus YDR297W, strain sur2, hits give low values 1 | locus YDR318W, strain mcm21, hits give low values 1.01 | locus YDR334W, strain swr1, hits give low values 1.01 | locus YDR335W, strain msn5, hits give low values 1 | locus YDR363W, strain ESC2, hits give low values 0.985 | locus YDR388W, hits give low values 1.02 | locus YDR392W, strain spt3, hits give low values 0.956 | locus YDR502C, strain sam2, hits give low values 1.01 | locus YEL003W, strain gim4, hits give low values 1.01 | locus YEL037C, strain rad23, hits give low values 0.998 | locus YEL061C, strain CIN8 (second series), hits give low values 1 | locus YEL061C, strain CIN8, hits give low values 1.01 | locus YER002W, strain NOP16, hits give low values 1.01 | locus YER015W, strain faa2, hits give low values 1.01 | locus YER016W, strain bim1, hits give low values 1.01 | locus YER110C, hits give low values 1.01 | locus YER111C, strain swi4, hits give low values 1.01 | locus YER155C, strain BEM2 (second series), hits give low values 1.05 | locus YER155C, strain BEM2, hits give low values 1 | locus YER167W, strain BCK2, hits give low values 1.01 | locus YFR010W, strain ubp6, hits give low values 1.01 | locus YGL078C, strain dbp3, hits give low values 1.01 | locus YGL086W, strain mad1, hits give low values 1 | locus YGL167C, strain pmr1, hits give low values 1.01 | locus YGL173C, strain kem1, hits give low values 1.01 | locus YGL227W, strain vid30, hits give low values 1.01 | locus YGL240W, strain doc1, hits give low values 1.05 | locus YGL248W, strain PDE1, hits give low values 0.981 | locus YGL253W, strain hxk2, hits give low values 1.01 | locus YGR078C, strain PAC10, hits give low values 1.01 | locus YGR135W, strain pre9, hits give low values 1.01 | locus YGR229C, strain SMI1, hits give low values 1.01 | locus YGR252W, strain gcn5, hits give low values 1.03 | locus YHR013C, strain ard1, hits give low values 0.978 | locus YHR027C, strain rpn1, hits give low values 1 | locus YHR030C, strain SLT2, hits give low values 1 | locus YHR079C, strain IRE1 (second series), hits give low values 1.01 | locus YHR094C, strain hxt1, hits give low values 1.02 | locus YHR129C, strain ARP1, hits give low values 1 | locus YHR142W, strain chs7, hits give low values 0.953 | locus YHR200W, strain rpn10, hits give low values 1.01 | locus YIL066C, strain RNR3, hits give low values 1 | locus YIL073C, strain SPO22, hits give low values 1.08 | locus YIL125W, strain kgd1, hits give low values 1 | locus YIR030C, strain dcg1, hits give low values 1.01 | locus YJL092W, strain hpr5, hits give low values 1 | locus YJL095W, strain BCK1 (second series), hits give low values 1.01 | locus YJL095W, strain BCK1, hits give low values 0.994 | locus YJL115W, strain asf1, hits give low values 1 | locus YJL129C, strain trk1, hits give low values 0.992 | locus YJL134W, strain LCB3, hits give low values 1.01 | locus YJL154C, strain vps35, hits give low values 0.999 | locus YJL164C, strain tpk1, hits give low values 0.987 | locus YJL166W, strain qcr8, hits give low values 1.01 | locus YJL168C, strain set2, hits give low values 1.01
